# HEK293 tox – qHTS of GLP-1 Receptor Inverse Agonists: Cytotox Screen; HEK293 cAMP-luciferase reporter cells, luminescence, 24 h; Potency, µM (titrated, usually from 38.3 µM), actives largely listed as inhibitors; 0.13% of 410,000 active; AID 624418, 2012;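 further: loss of luciferase light is scored as toxicity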
#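 Quantitative HTS format, 1536 wells, 200 cells/uL seeded. Compounds: 23 nL, 24 h, 37 °C. Detection: luciferase reagent, luminescence at 12 min RT; decreased signal taken as cytotoxic.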
# GLP-1R agonist – qHTS of GLP-1 Receptor Agonists; 0.007% of 380,000 active; Glucagon-like peptide 1 receptor (Homo sapiens), P43220; Potency, µM (series often up to 45.6 µM), hits mostly activators; HEK293 GLP-1R CRE-luciferase, luminescence, 4-6 h; cells express a hypersensitive GLP-1R form; AID 624172, 2012
# Target sequence (P43220 whole entry, looked up): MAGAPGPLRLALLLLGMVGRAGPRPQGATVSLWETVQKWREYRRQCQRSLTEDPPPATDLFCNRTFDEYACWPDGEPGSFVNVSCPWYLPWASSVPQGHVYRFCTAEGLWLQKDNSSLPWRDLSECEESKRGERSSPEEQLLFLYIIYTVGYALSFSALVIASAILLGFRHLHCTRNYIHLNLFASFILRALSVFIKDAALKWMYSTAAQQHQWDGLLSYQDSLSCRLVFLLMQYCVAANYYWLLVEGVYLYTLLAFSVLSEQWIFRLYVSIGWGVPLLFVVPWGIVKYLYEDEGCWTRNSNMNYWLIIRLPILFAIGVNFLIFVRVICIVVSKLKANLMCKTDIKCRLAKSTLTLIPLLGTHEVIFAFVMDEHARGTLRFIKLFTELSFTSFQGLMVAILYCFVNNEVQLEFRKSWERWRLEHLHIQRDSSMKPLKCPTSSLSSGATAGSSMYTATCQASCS
# GLP1R inv ag – qHTS of GLP-1 Receptor Inverse Agonists (Inhibition Mode) | Potency, µM (highest dose often 38.3 µM), actives largely listed as inhibitors | Glucagon-like peptide 1 receptor (Homo sapiens), P43220 | 1.6% of 410,000 active | HEK293 GLP-1R CRE-luciferase, luminescence, 24 h; GLP-1R form is constitutively active | AID 624417, 2012; further: nearly all actives have a fitted effect of over 55% in size
#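 Inverse agonism was detected as reduced cAMP-driven luciferase luminescence after 24 h compound treatment. The cells were HEK293 clones expressing constitutively active human GLP-1R with the reporter. Reporter-only and GPR119 cell lines served as counterscreen controls.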
# Numbers stand for hits; . = inactive; ? = inconclusive; / = no result given; [ ] = remark or other dose. An excerpt weighted towards active compounds, which were near 1.7% of everything screened. The call rests on the fitted dose curve; in most records, active means well fitted curve in the direction sought with a large enough effect; inconclusive means small, poorly fitted or top-dose-only effect, or another doubt; inactive means no such curve, though single readings can be large; an effect the other way counts as inactive or inconclusive.
SMILES,HEK293 tox,GLP-1R agonist,GLP1R inv ag
CC(C)(C)NCC(=Cc1ccccc1)C(=O)c1ccccc1,5.01µM,.,?
COc1ccccc1C(CNC(=O)c1cccc(S(=O)(=O)Nc2ccc(C)cc2)c1)N1CCCC1 (stereo not drawn),.,.,5.6µM
O=C(NCCCCc1ccccc1)c1cccc(NC(=O)C2CCC2)c1,.,.,.
COc1cccc(/C=C2\SC(=S)N(CCCC(=O)N(CCO)c3ccccc3)C2=O)c1,.,.,4.47µM
COc1ccc(NC(C)=O)cc1S(=O)(=O)N1CCN(C/C=C/c2ccccc2)CC1,.,.,.
CN1CCC(N(C)S(=O)(=O)c2ccc(NC(=O)COc3ccc(Br)cc3Cl)cc2)CC1,?,.,2µM
Cc1ccc(-c2nc(N3CCN(c4ccccc4Cl)CC3)c3ccccc3n2)cc1,.,/,.
Cc1noc(C)c1C(=O)OCC(=O)c1c[nH]c2ccccc12,.,.,.
COc1ccc(NC(=O)c2cccc(N3C(=O)NC4CC3(C)Oc3ccccc34)c2)cc1 (stereo not drawn),.,.,4µM
CCN1CCN(Cc2ccc(NC(=O)c3cc(NC(=O)c4nccnc4N)cc(OC)c3)cc2C(F)(F)F)CC1,.,.,?
O=[N+]([O-])c1cc(C(F)(F)F)ccc1NCCCCNS(=O)(=O)c1ccc(Cl)cc1,.[1.53 µM],.,.
Cc1ccc(NC(=O)c2ccc(-c3cc(Cl)ccc3Cl)o2)c(C)c1,.,.,?
COc1cccc(NC(=O)CN(C)C(=O)c2cc(-c3ccc(F)cc3)nc3ccccc23)c1,?,.,7.1µM
Cc1ccc2nc(N3CCN(CCO)CC3)nc(-c3ccccc3)c2c1,.,.,6.31µM
COc1ccc(/C=C/C(=O)Nc2ccc(Cl)c(Cl)c2)cc1OC,?,/,8.91µM
CCCCN(CCCNC(=O)c1ccc2c(c1)NC(=O)CN2C)c1ccccc1,.,.,2.8µM
CCCCNC(=O)Nc1ccccc1C(=O)NCCC,.,.,.
COc1cc(OC)c(NC(=O)Nc2ccc3c(c2)N(C)C(=O)c2ccccc2S3)cc1Cl,.,/,.
CC(C)CCN1C(=O)N(c2ccccc2)C(=O)C1CC(=O)Nc1ccc(Cl)cc1 (stereo not drawn),.,/,10µM
Cc1onc(-c2ccccc2)c1C(=O)N[C@@H]1C(=O)N2[C@@H](C(=O)O)C(C)(C)S[C@@H]12,/,.,/
O=c1cccc(-c2ccc3ccccc3c2)o1,.,/,.
COC(CNC(=O)C1CCCN1C(=O)OCc1ccccc1)OC (stereo not drawn),.,.,.
O=c1c2ccccc2nc(SCCN2CCOCC2)n1CCc1ccccc1,.,.,10µM
CC(NC(=S)Nc1ccccc1Cl)C(c1ccccc1)N1CCOCC1 (stereo not drawn),10µM,.,?
CC/C=C(/C(=O)N[C@@H]1C(=O)N2C(C(=O)OCOC(=O)C(C)(C)C)=C(COC(N)=O)CS[C@H]12)c1csc(N)n1,/,.,/
SMILES,HEK293 tox,GLP-1R agonist,GLP1R inv ag
COc1ccc(Cn2ccc3nc(C)c(C(=O)N4CCN(c5ccccc5OC)CC4)cc3c2=O)cc1,.,/,.
CCCNC(=O)c1ccc2c(c1)C1C3CCC(C3)C1C(c1ccccc1)N2 (stereo not drawn),.,.,?
Cc1ccccc1CN1C(=O)c2ccccc2S1(=O)=O,.,.,?
O=C1NN=C(c2ccc(Cl)cc2)CC1c1cccc(Cl)c1 (stereo not drawn),.,.,?
CCc1ccc(Sc2cc(C(=O)NCc3cccc(OC)c3)c3ccccc3n2)cc1,.,.,10µM
O=C(COc1ccccc1)N(Cc1ccco1)c1ccc(O)cc1,.,.,?
CCCCCCCCCCCCCCCCCC(=O)OCCO,/,.,/
CC(C)(S)C(=O)NC(CS)C(=O)O (stereo not drawn),/,.,/
CC(C)c1nc2ccc(C(=O)NCCCN3CCN(c4ccc(F)cc4)CC3)cc2o1,.,/,?
CC(C)(C)c1ccc(C(=O)N2CCCC2c2cccs2)cc1 (stereo not drawn),.,.,11µM
COc1ccc(NC(=O)c2ccc(OC)c(S(=O)(=O)N3CCCCC3C)c2)cn1 (stereo not drawn),.,.,.
CC(=O)N1CCc2cc(NC(=O)C3(C)CCN3Cc3ccccc3OC(F)F)ccc21 (stereo not drawn),.,.,?
Cc1ccc(O)c2ncccc12,/,.,/
CN(C)/N=C1\CCS(=O)(=O)c2sccc21,.,.,.
Cc1ccccc1CNC(=O)c1oc2c(c1C)-c1nn(Cc3ccc(Cl)cc3)cc1CC2,.,/,10µM
c1ccc(COc2cccc(CNn3cnnc3)c2)cc1,.,.,.
O=C1N=C(N2C=CC(=C3C=CNC=C3)C=C2)/C(=C/N=NC(=O)c2ccccc2O)S1,.,.,.
Cc1cc(Br)ccc1NC(=O)CN1C(=O)C2C3CC(c4ccccc4)C(C3)C2C1=O (stereo not drawn),.,.,10µM
O=C(Nc1ccc(SC(F)F)cc1)c1cc(-c2ccc3c(c2)OCCO3)on1,.,/,.
CCOc1ccc2oc(C(=O)N3CCCN(C)CC3)c(C)c2c1,.,.,?
CC1(C)CC(=O)C=C(c2cc3ccccc3s2)C1,?,.,.
COc1ccc(NC(=S)NC(C)C(c2ccccc2)N2CCOCC2)cc1 (stereo not drawn),.,.,.
COc1ccc(S(=O)(=O)N=Nc2c(O)[nH]c3ccccc23)cc1,.,.,.
Cc1ccc(C(C)C)c(OCC(=O)NNC(=O)Nc2ccccc2)c1,.,.,?
CCCCN1C(=S)NC[C@@H]1Cc1cccc2ccccc12,?,.,?
SMILES,HEK293 tox,GLP-1R agonist,GLP1R inv ag
CC(C)NCC(O)Cn1c2c(c3ccccc31)CCc1c-2cnn1-c1ccccc1 (stereo not drawn),?,.,10µM
CCCC(c1nnnn1Cc1ccco1)N1CCN(c2cc(Cl)ccc2C)CC1 (stereo not drawn),.,.,5.01µM
CCCCN(CCCNC(=O)c1cc(Nc2cccc(SC)c2)nc2ccccc12)Cc1ccccc1,.,/,?
CCOC(=O)CSc1nnc(CNc2ccc(Cl)cc2)n1-c1ccccc1,.,.,.
O=C1[C@@H]2Cc3c([nH]c4ccccc34)C(c3cccc(Br)c3)N2C(=O)CN1C1CCN(Cc2ccccc2)CC1 (stereo partly drawn),?,.,3.2µM
CN1C(=O)/C(=C/c2ccccc2OCc2cccc(F)c2)N(C)C1=S,.,.,5.6µM
CNC(=O)C1(c2ccccc2)CCCCC1,.,.,.
O=C(Nc1cccnc1Oc1ccc(Cl)cc1)c1cccc2ccccc12,.,.,?
Cc1c(C)c2cccnc2c2ncccc12,0.891µM,.,?
O=C(NCCc1ccc(C(F)(F)F)cc1)C1COc2ccccc2O1 (stereo not drawn),.,.,?
